Inconclusive results are not listed. The source made the active and inactive calls. Rule as the data show it, unless noted: active = inhibition above about 30%; inactive = the rest.
Assays:
[1] = reducers of endogenous Her2 protein level, primary screen, SKBR3 breast tumor cells, AlphaScreen, ATP viability (AID 461;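 active = Her2 level under about 52% in both replicate screens, with viability over 70% of control, limit read from the data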;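 as to Her2 level: lower value means less Her2 protein in the cells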;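 as to viability: percent of carrier control wells set as 100% viability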); conditions: 18-24 h, measured here: SKBR3 viability, ATP luminescence, at 10 µM
[2] = molecular target: Receptor tyrosine-protein kinase erbB-2 (Homo sapiens) (UniProt P04626); test: as above; conditions: 18-24 h, at 10 µM, stronger effect = lower value
[3] = SK-BR-3 cell growth inhibitors, pilot screen, 24 h, human (AID 572;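 active = viability at or below 10% of carrier control in both of two separate runs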;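 also: compound exposure lasted between 18 and 24 h rather than exactly 24 h; 100% = carrier-treated control wells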); conditions: SK-BR-3 viability, CellTiter-Glo luminescence, at 10 µM, stronger effect = lower value
[4] = HUVEC growth inhibition – cell-based, human, primary screen (AID 575;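 active = viability at or below 30% in both replicate assays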;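 also: 100% = median of untreated cell wells with 0.1% DMSO on each plate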); conditions: HUVEC proliferation, CellTiter-Glo luminescence, 72 h; at 10 µM; stronger effect = lower value
[5] = growth inhibitors of H69AR lung tumor, primary screen, human, duplicate replicates (AID 580;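 active = viability at or under a set limit in both replicates, limit being median viability minus 3 SD, cut at about 48% in these data, passing the limit was not always enough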;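 also: 100% = mean luminescence of untreated wells and 0% = no signal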); conditions: H69AR lung tumor cells viability, ATP luminescence, 72 h; at 10 µM; stronger effect = lower value
[6] = reversal of MRP1-mediated doxorubicin resistance, pilot screen, H69AR cells, doxorubicin co-treatment (AID 601;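 active = viability loss from added drug above about 55%, and viability with drug at most 40%, in both replicates, limit read from the data, passing the limit was not always enough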); conditions: CellTiter-Glo, 72 h, at 10 µM; for differential viability (reversal): stronger effect = higher value
[7] = 384-well plate pilot, post-Golgi transport modulator project, inhibition of yeast transport mutant growth (AID 636; in the data active = inhibition above about 31%); conditions: absorbance 615 nm, about 18 h, stronger effect = higher value
[8] = growth suppression of yeast trafficking mutant, preliminary HTS, modulators of trafficking downstream of Golgi apparatus project, 1536-format plate, OD 615 nm (AID 637); conditions: yeast transport mutant growth, absorbance 615 nm, 18 h; stronger effect = higher value
[9] = OD615 S. cerevisiae growth inhibition, permissive medium, pilot counter-assay, permissive growth control for S. cerevisiae lifespan shortening project (AID 705;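 active = growth inhibition above 25% in both replicates, a cutoff set 3 SD above the mean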); conditions: OD615, 24 h, at 10 µM, stronger effect = higher value
[10] = Restrictive medium S. cerevisiae growth inhibition, OD615, pilot screen of yeast lifespan reduction project, restrictive growth control (AID 706;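 active = growth inhibition above a set limit, 3 SD over mean compound inhibition, in both replicates, cut at about 43% in these data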;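 also: modified DeaD lifespan yeast strain shifted to restrictive glucose medium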); conditions: OD615, 48 h, at 10 µM, stronger effect = higher value
[11] = viability gain of MRP-1-high H69AR cells under doxorubicin, pilot screen, MRP-1 activator project, CellTiter-Glo, duplicate (AID 807;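 active = viability increase at or above a cutoff of the median across tested compounds plus 3 SD, cut at about 8.5% in these data, passing the limit was not always enough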;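 also: compound pretreatment 18-22 h then 72 h combined with doxorubicin; 0% = doxorubicin alone and 100% = vehicle without doxorubicin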); conditions: H69AR viability with doxorubicin, CellTiter-Glo luminescence; at 10 µM; stronger effect = higher value
[12] = growth suppression of beta-catenin knockout HCT116, pilot screen, human colon tumor cells (AID 823;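 active = cell viability at or below a set limit in both duplicate runs, the limit being the all-compound median minus 4 SD, cut at about 23% in these data, passing the limit was not always enough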;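 also: 0% = wells killed by 20 µM Hyamine and 100% = untreated DMSO cell wells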); conditions: CellTiter-Glo, 60 h, at 10 µM, stronger effect = lower value
[13] = growth suppression of PTEN-deleted HCT116, pilot screen, cell-based, HCT116 clonal line, CellTiter-Glo (AID 824;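 active = viability at or below 27.92% in each of two runs, the all-compound median minus 4 SD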;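 also: 0% = 20 µM Hyamine control and 100% = vehicle cell control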); conditions: 60 h, at 10 µM, stronger effect = lower value
[14] = inhibitors of the yeast RAM network, pilot screen, dse1pr::URA3 reporter, 5-FOA selection (AID 869;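 active = inhibition over a set limit, the all-compound mean plus 3 SD, in both replicate runs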;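 also: 0% = DMSO wells with no growth and 100% = 10 µM 1-NA-PP1 with full growth; RAM network block rescues cells from 5-FOA so hits raise OD615 growth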); conditions: S. cerevisiae dse1pr::URA3 5-FOA growth, OD615, 2 d; at 10 µM; stronger effect = higher value; strain carries analog-sensitive mutant Cbk1 kinase
[15] = RAM signaling pathway blockade in yeast – S. cerevisiae, Pdr1DBD-CYC8 efflux-inhibited sensitized strain, primary screen (AID 1298;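 active = RAM network inhibition above 8.4% in each of two replicates, 3 SD over the compound average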;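 also: 0% = DMSO untreated cells without growth and 100% = 10 µM 1-NA-PP1 full growth; higher means more yeast growth rescued from 5-FOA killing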); conditions: S. cerevisiae cbk1-as DSE1-URA3 strain, 5-FOA growth OD615, 2 d; at 50 µM; stronger effect = higher value
[16] = H69AR cells + 2 uM doxorubicin, measured here: viability with 2 uM doxorubicin, stronger effect = lower value
[17] = H69AR cells, compound alone cytotoxicity

Sequence of Receptor tyrosine-protein kinase erbB-2 (Homo sapiens) (P04626 whole entry, looked up): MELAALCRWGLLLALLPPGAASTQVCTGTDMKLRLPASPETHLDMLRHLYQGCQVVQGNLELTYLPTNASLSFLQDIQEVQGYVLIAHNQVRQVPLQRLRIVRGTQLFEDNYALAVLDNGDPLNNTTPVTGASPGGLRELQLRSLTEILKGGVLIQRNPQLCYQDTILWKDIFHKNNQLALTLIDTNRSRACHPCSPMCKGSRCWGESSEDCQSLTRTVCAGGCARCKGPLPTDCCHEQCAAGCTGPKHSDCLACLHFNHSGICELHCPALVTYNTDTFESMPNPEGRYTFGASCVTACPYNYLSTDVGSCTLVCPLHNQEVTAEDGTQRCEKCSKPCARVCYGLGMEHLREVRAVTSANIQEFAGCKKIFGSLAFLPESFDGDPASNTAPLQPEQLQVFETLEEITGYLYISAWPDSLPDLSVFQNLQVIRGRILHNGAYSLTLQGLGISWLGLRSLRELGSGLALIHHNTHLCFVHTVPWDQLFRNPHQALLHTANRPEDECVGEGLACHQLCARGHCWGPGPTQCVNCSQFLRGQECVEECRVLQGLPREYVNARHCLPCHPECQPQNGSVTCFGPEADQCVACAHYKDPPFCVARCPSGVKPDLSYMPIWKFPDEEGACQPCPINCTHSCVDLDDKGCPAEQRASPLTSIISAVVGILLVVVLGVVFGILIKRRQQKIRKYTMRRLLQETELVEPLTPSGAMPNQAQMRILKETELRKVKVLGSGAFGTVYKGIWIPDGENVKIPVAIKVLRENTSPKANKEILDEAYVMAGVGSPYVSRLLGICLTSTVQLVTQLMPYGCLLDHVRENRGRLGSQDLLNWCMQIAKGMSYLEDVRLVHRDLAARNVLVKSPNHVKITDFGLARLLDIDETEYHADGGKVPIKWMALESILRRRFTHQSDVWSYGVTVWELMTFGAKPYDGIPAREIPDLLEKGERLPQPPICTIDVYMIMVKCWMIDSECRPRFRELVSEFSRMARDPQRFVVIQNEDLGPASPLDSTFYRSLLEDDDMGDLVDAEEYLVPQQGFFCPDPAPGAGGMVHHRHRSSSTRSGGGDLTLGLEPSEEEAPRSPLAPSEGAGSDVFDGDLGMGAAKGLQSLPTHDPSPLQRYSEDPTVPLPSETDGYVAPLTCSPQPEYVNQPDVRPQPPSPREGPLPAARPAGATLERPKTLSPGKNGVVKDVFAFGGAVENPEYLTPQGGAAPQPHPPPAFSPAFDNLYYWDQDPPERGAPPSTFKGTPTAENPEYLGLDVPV

Compound	viability [1]	Her2 level [2]	viability [3]	viability [4]	viability [5]	differential viability (reversal) ([6]; H69AR cells + 2 uM doxorubicin)	viability [6, 16]	viability [6, 17]	inhibition [7]	inhibition [8]	growth inhibition [9]	growth inhibition [10]	viability increase [11]	viability [12]	viability [13]	inhibition [14]	RAM network inhibition [15]
O=C(C1CCN(S(=O)(=O)c2cccc3cccnc23)CC1)N1CCN(C2CCCCC2)CC1	102%	102% (inactive)	102% (inactive)	99.9% (inactive)	102% (inactive)	2.56% (inactive)	99.2%	102%	-2.8% (inactive)	-0.49% (inactive)	6.08% (inactive)	0.815% (inactive)	-2.03% (inactive)	97.8% (inactive)	98.7% (inactive)	1.12% (inactive)	7.73% (inactive)
CSc1nc2ccccc2c(=O)n1N	109%	94.5% (inactive)	109% (inactive)	93.9% (inactive)	97.5% (inactive)	4.46% (inactive)	93.1%	97.5%	-3.78% (inactive)	-1.48% (inactive)	-16.4% (inactive)	6.12% (inactive)	-1.1% (inactive)	92.2% (inactive)	103% (inactive)	1.75% (inactive)	4.29% (inactive)
COc1cccc(C2CC(c3ccc(C)cc3)n3nc(N)nc3N2)c1 (stereo not given)	104%	112% (inactive)	104% (inactive)	95.3% (inactive)	98.2% (inactive)	-7.23% (inactive)	105%	98.2%	-4.1% (inactive)	3.5% (inactive)	0.34% (inactive)	9.55% (inactive)	-1.45% (inactive)	103% (inactive)	98.6% (inactive)	-0.18% (inactive)	7.85% (inactive)
O=C(C(Cc1ccccc1)n1cccc1)N1CCCCCC1 (stereo not given)	99%	102% (inactive)	99% (inactive)	87.6% (inactive)	95.6% (inactive)	11.2% (inactive)	84.4%	95.6%	-0.13% (inactive)	-6.89% (inactive)	-11.2% (inactive)	-7.42% (inactive)	-2.42% (inactive)	95.3% (inactive)	88% (inactive)	1.68% (inactive)	2.67% (inactive)
CC(CCc1ccco1)NC(=O)Cn1ncc2c1-c1ccccc1OC2 (stereo not given)	93%	90% (inactive)	93% (inactive)	90.8% (inactive)	92.9% (inactive)	11.9% (inactive)	81%	92.9%	-2.4% (inactive)	-0.66% (inactive)	-5.12% (inactive)	-19% (inactive)	-4.45% (inactive)	101% (inactive)	91.3% (inactive)	1.11% (inactive)	7.86% (inactive)
COc1ccc(C(=O)NCC(=O)NC2=NCCS2)cc1	100%	104% (inactive)	100% (inactive)	120% (inactive)	102% (inactive)	10.7% (inactive)	91%	102%	-4.67% (inactive)	0.33% (inactive)	-1.83% (inactive)	-4.44% (inactive)	-1.93% (inactive)	102% (inactive)	98.1% (inactive)	1.56% (inactive)	2.03% (inactive)
CCC(=O)Nc1cccc(Br)c1	114%	116% (inactive)	114% (inactive)	113% (inactive)	95.4% (inactive)	-2.25% (inactive)	97.7%	95.4%	-4.4% (inactive)	-8.06% (inactive)	-9.21% (inactive)	2.72% (inactive)	-0.82% (inactive)	96.4% (inactive)	85.5% (inactive)	-0.04% (inactive)	-0.05% (inactive)
CCOCCCNC(=O)c1ccc2c(c1)N(Cc1ccccc1)C(=O)CS2=O (stereo not given)	104%	103% (inactive)	104% (inactive)	103% (inactive)	106% (inactive)	10.2% (inactive)	96.1%	106%	0.13% (inactive)	-10.7% (inactive)	-5.99% (inactive)	6.05% (inactive)	-0.16% (inactive)	102% (inactive)	93.1% (inactive)	1.42% (inactive)	-0.72% (inactive)
CCOc1ccc(C2CC(c3cccc(OC)c3)Nc3nc(N)nn32)cc1 (stereo not given)	91.5%	114% (inactive)	91.5% (inactive)	95.8% (inactive)	90.7% (inactive)	-2.32% (inactive)	93%	90.7%	3.85% (inactive)	5.5% (inactive)	5.33% (inactive)	13.6% (inactive)	-0.23% (inactive)	99% (inactive)	87.1% (inactive)	1.65% (inactive)	4.8% (inactive)
Cn1nnc2cc(C(=O)N3CCCCCC3)ccc21	81.5%	99.5% (inactive)	81.5% (inactive)	81.7% (inactive)	105% (inactive)	10.6% (inactive)	94.3%	105%	-4.73% (inactive)	-6.23% (inactive)	-10.5% (inactive)	-19.7% (inactive)	-0.53% (inactive)	109% (inactive)	96% (inactive)	0.345% (inactive)	1.87% (inactive)
